{"source": "ChEMBL document CHEMBL1157539", "about": "“Thousands of chemical starting points for antimalarial lead identification” (Nature, 2010)", "type_in_all_cases": "functional", "key": {"Plasmodium falciparum [1]": {"test_system": "Plasmodium falciparum", "test": "GSK_TCMDC: Inhibition of Plasmodium falciparum 3D7 in whole red blood cells, using parasite LDH activity as an index of growth. Test compounds present at 2uM"}, "Plasmodium falciparum [2]": {"test_system": "Plasmodium falciparum", "test": "GSK_TCMDC: Inhibition of Plasmodium falciparum Dd2 in whole red blood cells, using parasite LDH activity as an index of growth. Test compounds present at 2uM"}, "HepG2": {"test_system": "HepG2", "test": "GSK_TCMDC: Percent inhibition of human HepG2 cell line. Test compounds present at 10uM."}}}
{"smiles": "O=C(O)C(F)(F)F.O=S(=O)(NCCN1CCCC1)c1ccc(-c2ccc(CN3Cc4ccccc4C3)cc2)s1", "values": [{"measurement": "Inhibition", "setting": "Plasmodium falciparum [1]", "value": 89, "unit": "%"}, {"measurement": "Inhibition", "setting": "Plasmodium falciparum [2]", "value": 18, "unit": "%"}, {"measurement": "Inhibition", "setting": "HepG2", "value": 19, "unit": "%"}]}
{"smiles": "CC(C)(C)C(=O)Nc1ccccc1Oc1ccc(Cl)cc1", "values": [{"measurement": "Inhibition", "setting": "Plasmodium falciparum [1]", "value": 92, "unit": "%"}, {"measurement": "Inhibition", "setting": "Plasmodium falciparum [2]", "value": 96, "unit": "%"}, {"measurement": "Inhibition", "setting": "HepG2", "value": 54, "unit": "%"}]}
{"smiles": "Br.CCn1c2c(c(=N)c3ccccc31)CCC2", "values": [{"measurement": "Inhibition", "setting": "Plasmodium falciparum [1]", "value": 83, "unit": "%"}, {"measurement": "Inhibition", "setting": "Plasmodium falciparum [2]", "value": 61, "unit": "%"}, {"measurement": "Inhibition", "setting": "HepG2", "value": 11, "unit": "%"}]}
{"smiles": "Cc1cc(C(=O)CN2C(=O)NC3(CCCc4ccccc43)C2=O)c(C)n1Cc1ccco1", "note": "(stereo not drawn)", "values": [{"measurement": "Inhibition", "setting": "Plasmodium falciparum [1]", "value": 90, "unit": "%"}, {"measurement": "Inhibition", "setting": "Plasmodium falciparum [2]", "value": 0, "unit": "%"}, {"measurement": "Inhibition", "setting": "HepG2", "value": 11, "unit": "%"}]}
{"smiles": "Cc1cccc2c3c([nH]c12)C1(CCN(CCc2ccccc2)CC1)NC(C(=O)NCc1ccccc1)C3", "note": "(stereo not drawn)", "values": [{"measurement": "Inhibition", "setting": "Plasmodium falciparum [1]", "value": 86, "unit": "%"}, {"measurement": "Inhibition", "setting": "Plasmodium falciparum [2]", "value": 52, "unit": "%"}, {"measurement": "Inhibition", "setting": "HepG2", "value": 10, "unit": "%"}]}
{"smiles": "CCOC(=O)c1ccc(NC(=O)N[C@@H](Cc2ccccc2)C(=O)NC2CCN(Cc3ccc(O)c(OC)c3)C2)cc1", "note": "(stereo partly drawn)", "values": [{"measurement": "Inhibition", "setting": "Plasmodium falciparum [1]", "value": 88, "unit": "%"}, {"measurement": "Inhibition", "setting": "Plasmodium falciparum [2]", "value": 0, "unit": "%"}, {"measurement": "Inhibition", "setting": "HepG2", "value": 0, "unit": "%"}]}
{"smiles": "CCCCCOc1ccc(N2C(N)=NC(N)=NC2(C)C)cc1.Cl", "values": [{"measurement": "Inhibition", "setting": "Plasmodium falciparum [1]", "value": 97, "unit": "%"}, {"measurement": "Inhibition", "setting": "Plasmodium falciparum [2]", "value": 0, "unit": "%"}, {"measurement": "Inhibition", "setting": "HepG2", "value": 24, "unit": "%"}]}
{"smiles": "CC(C)CCNC(=O)C1Cc2c([nH]c3ccc(Br)cc23)C2(CCN(CCc3ccccc3)CC2)N1", "note": "(stereo not drawn)", "values": [{"measurement": "Inhibition", "setting": "Plasmodium falciparum [1]", "value": 100, "unit": "%"}, {"measurement": "Inhibition", "setting": "Plasmodium falciparum [2]", "value": 61, "unit": "%"}, {"measurement": "Inhibition", "setting": "HepG2", "value": 25, "unit": "%"}]}
{"smiles": "CN(C(=O)/C=C/c1cc(C(F)(F)F)ccc1F)C1CCN(CCCCCNC(=O)/C=C/c2ccc(Cl)c(Cl)c2)C1", "note": "(stereo not drawn)", "values": [{"measurement": "Inhibition", "setting": "Plasmodium falciparum [1]", "value": 93, "unit": "%"}, {"measurement": "Inhibition", "setting": "Plasmodium falciparum [2]", "value": 1, "unit": "%"}, {"measurement": "Inhibition", "setting": "HepG2", "value": 16, "unit": "%"}]}
{"smiles": "Cc1c(C)n(C2CCCCC2)c2ncnc(OC3CCN(CC(=O)N4CCCC4)CC3)c12", "values": [{"measurement": "Inhibition", "setting": "Plasmodium falciparum [1]", "value": 95, "unit": "%"}, {"measurement": "Inhibition", "setting": "Plasmodium falciparum [2]", "value": 59, "unit": "%"}, {"measurement": "Inhibition", "setting": "HepG2", "value": 31, "unit": "%"}]}
{"smiles": "CCCCN(C(=O)c1ccccc1C)c1nnc(-c2ccccc2C)s1", "values": [{"measurement": "Inhibition", "setting": "Plasmodium falciparum [1]", "value": 92, "unit": "%"}, {"measurement": "Inhibition", "setting": "Plasmodium falciparum [2]", "value": 94, "unit": "%"}, {"measurement": "Inhibition", "setting": "HepG2", "value": 10, "unit": "%"}]}
